# Sampled rows, rich in hits. Any-hit rate of the full collection: about 18%.
# IL1B secr inh – inflammasome signaling inhibition, IL-1 beta readout; 360,000 compounds, 4.7% hits; activity change, % at 57.5 µM; THP-1 LPS/ATP IL-1B secretion, AlphaLISA, 16 h; hits give low values; in the data active = activity change below about -50%; inconclusive = mostly about -30% to -49%
#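 THP-1 cells pretreated 1 hr with compounds (up to 57.5 uM final), then stimulated with LPS (250 ng/mL final) plus ATP (1.25 mM final); secreted IL-1B measured by AlphaLISA after 16 hr, decreased signal indicating inhibition.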
# TDP1 block – TDP1 (human) enzyme inhibition. recombinant TDP1, AlphaScreen DNA substrate cleavage. Potency, µM (series often up to 130 µM), usual class: inhibitors. 350,000 compounds, 0.28% hits; also: nearly all actives have a fitted effect of over 40% in size
# Target sequence (Q9NUW8 whole entry, looked up): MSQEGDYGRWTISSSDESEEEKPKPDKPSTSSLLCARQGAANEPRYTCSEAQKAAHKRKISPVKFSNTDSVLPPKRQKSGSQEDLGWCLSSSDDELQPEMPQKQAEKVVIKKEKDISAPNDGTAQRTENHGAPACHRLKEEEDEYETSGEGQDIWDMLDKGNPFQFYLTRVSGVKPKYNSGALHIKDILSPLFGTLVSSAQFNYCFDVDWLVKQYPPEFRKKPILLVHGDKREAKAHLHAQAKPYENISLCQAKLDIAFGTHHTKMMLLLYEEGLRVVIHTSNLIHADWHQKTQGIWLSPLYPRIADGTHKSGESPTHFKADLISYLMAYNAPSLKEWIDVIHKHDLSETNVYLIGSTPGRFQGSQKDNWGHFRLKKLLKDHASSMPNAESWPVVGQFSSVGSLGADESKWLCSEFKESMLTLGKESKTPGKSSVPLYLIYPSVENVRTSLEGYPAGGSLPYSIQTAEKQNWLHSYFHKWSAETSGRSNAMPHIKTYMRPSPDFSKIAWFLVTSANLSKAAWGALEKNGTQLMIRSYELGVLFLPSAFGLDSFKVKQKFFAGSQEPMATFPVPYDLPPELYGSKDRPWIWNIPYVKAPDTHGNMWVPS
#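 Recombinant human Tdp1 (E. coli-expressed, 1 nM final) preincubated with compounds 15 min at room temperature, then 5'-biotin/3'-phosphotyrosine-FITC DNA substrate (15 nM final) added for 5 min. AlphaScreen beads (10 ug/ml final) added 10 min; cleavage lowers signal.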
# DT40 TDP1 CPT – DT40-hTDP1 cell growth loss with CPT; chicken DT40 Tdp1-/-;hTDP1 cells + 20 nM CPT, ATP luminescence, 48 h; Potency, µM (doses to about 46.2 µM), usual class: inhibitors; 420,000 compounds, 12% hits; also: nearly all actives have a fitted effect of over 55% in size
#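 Chicken DT40 Tdp1-/- cells complemented with human TDP1, 400 cells/well, exposed to compounds plus 20 nM camptothecin for at least 48 h at 37 C; viability read as ATP content by CellTiter-Glo luminescence.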
# DT40 TDP1 no CPT – qHTS for Inhibitors of human tyrosyl-DNA phosphodiesterase 1 (TDP1): qHTS in cells in absence of CPT | DT40 Tdp1-/- hTDP1 cells, no CPT, ATP luminescence, 48 h | Potency, µM (highest dose often 46.2 µM), usual class: inhibitors | 420,000 compounds, 15% hits | AID 686978, 2013; also: nearly all actives have a fitted effect of over 55% in size
#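 No-CPT arm: Tdp1-/-;hTDP1 DT40 cells (400/well) plus compounds, incubated ≥48 hr at 37 °C. Readout CellTiter-Glo luminescence.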
# CtBP-E1A blk – inhibitors of CtBP/E1A interaction; AID 651724; activity change, % (test concentration not listed); 340,000 compounds, 0.49% hits; AlphaScreen GST-E1A/His-CtBP binding, 1536-well; hits give low values; in the data active = activity change below about -65%; inconclusive = mostly about -30% to -63%
#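 GST-E1A and His-tagged CtBP (125 nM each as 5X stock) were preincubated with pin-transferred compound for 2 h at 37 °C in the dark, then glutathione donor and nickel acceptor beads were added for 1 h before AlphaScreen reading.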
# Six1-Eya2 inh – inhibitors of human Six1/Eya2 interaction; Q15475+O00167; AlphaScreen GST-Six1/His-Eya2 binding, biochemical; hits give low values; activity change, % (concentration not given with the values); 360,000 compounds, 0.56% hits; AID 651725; in the data active = activity change below about -65%; inconclusive = mostly about -30% to -63%
#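 AlphaScreen luminescence read after one hour at 37 °C in darkness. Pin-transferred compounds met GST-Six1 and His-Eya2 protein (5X stock 250 nM/500 nM) plus glutathione donor and Ni-chelate acceptor beads (5X, 50 ug/mL).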
# Hits are given with their value; n = inactive; u = inconclusive; x = no result shown; [ ] = remark or other dose. Unless noted, calls follow the shape of the dose curve; as a rule, active = well fitted curve in the direction sought with a large enough effect; inconclusive = small, poorly fitted or top-dose-only effect, or another doubt; inactive = no such curve, though single readings can be large; an effect the other way counts as inactive or inconclusive.
SMILES,IL1B secr inh,TDP1 block,DT40 TDP1 CPT,DT40 TDP1 no CPT,CtBP-E1A blk,Six1-Eya2 inh
CC(=O)Nc1nc2ccccc2n1Cc1ccccc1C,u,n,9.2µM,13µM,n,n
Cc1ccc2cc(/C=C/C(=O)c3ccco3)c(Cl)nc2c1,x,n,10.3µM,20.6µM,n,n
NC(=O)C1CC(=O)N(c2ccc(OCc3ccc(Cl)cc3)cc2)C1 (stereo unspecified),n,n,u,23µM,x,n
COc1ccc(/C(=N/Nc2ncnc3ccccc23)C(=O)O)cc1,n,n,21µM,u,-69,-77
O=c1c2c(nc3c(-c4ccccc4)c[nH]n13)CCC2,n,n,u,16µM,n,n
COc1cccc(CN2CC(C(=O)N3CCOCC3)CCC2=O)c1 (stereo unspecified),n,n,n,n,n,n
CC[n+]1ccnc2ccccc21,x,x,2.24µM,2.82µM,x,x
Cc1ccc(N=Nc2ccc(O)cc2)c(Br)c1,-85.8,n,n,n,n,u
CC(=O)CC1c2cc(F)ccc2C=C(c2ccsc2)N1c1ccc(C#Cc2cncn2C)cc1 (stereo unspecified),n,x,u,u,n,n
CCOC(=O)C1(C)CCCCN1C(=O)c1ccco1 (stereo unspecified),n,x,n,n,n,n
O=C(NC1CCCCCC1)c1cc(S(=O)(=O)N2CCC3(CC2)OCCO3)ccc1F,n,n,n,u,n,n
O=C(COC(=O)c1cccc(S(=O)(=O)N2CCCCCC2)c1)Nc1ccccc1,n,n,n,n,n,n
Cc1ccc(C2NC(=O)c3ccccc3N2)c(C)c1 (stereo unspecified),n,x,2.06µM,2.91µM,n,n
CC(C)C[C@H](NC(=O)c1[nH]cnc1C(=O)Nc1ccccc1F)C(=O)OC(C)(C)C,n,x,n,23µM,n,n
O=C(COC(=O)CNC(=O)c1ccccc1F)NCCC1=CCCCC1,n,n,n,n,n,n
CN1/C(=C\C(=O)COC(=O)CNC(=O)c2ccccc2F)C(C)(C)c2ccccc21,n,n,n,n,n,n
CCOc1ccc(-c2nonc2NC(=O)c2oc3ccc(F)cc3c2C)cc1,x,n,0.92µM,0.82µM,x,x
CCC(=O)Nc1nc2ccc3sc(C)nc3c2s1,n,n,18µM,23µM,n,n
Cc1ccc(F)c(C(=O)N2CCCC(C)(C(=O)NS(=O)(=O)C3CC3)C2)c1F (stereo unspecified),n,x,6.5µM,5.8µM,n,n
Cc1ccc(S(=O)(=O)N2CCCC2C(=O)Oc2ccccc2)cc1 (stereo unspecified),n,n,n,n,n,n
COc1ccc(OC)c(S(=O)(=O)N2CCC(C(=O)NCC3CCCO3)CC2)c1 (stereo unspecified),n,n,n,n,n,n
Cc1cc(C)cc(-n2c(SC(C)C(=O)NCc3ccc4c(c3)OCO4)nc3ccccc3c2=O)c1 (stereo unspecified),n,n,13µM,15µM,n,n
CCNC(=O)[C@H]1O[C@@H](n2cnc3c(N)nc(NCCc4ccc(CCC(=O)O)cc4)nc32)[C@H](O)[C@@H]1O,n,x,n,n,n,n
COc1ccc(NC(=O)c2nnn(Cc3ccccc3C)c2N)c(OC)c1,x,n,n,6.5µM,x,x
Cc1cccc2cc(COC(=O)c3ccccc3)c(=O)[nH]c12,n,n,n,n,n,n
SMILES,IL1B secr inh,TDP1 block,DT40 TDP1 CPT,DT40 TDP1 no CPT,CtBP-E1A blk,Six1-Eya2 inh
CCN1C(=O)C(CC(=O)Nc2ccc(OC)cc2)N(CCc2ccccc2)C1=S (stereo unspecified),-75.7,n,n,n,n,n
O=C1C=CC(=O)c2c(O)c(Cl)c(Cl)c(O)c21,x,n,u,2.1µM,x,x
COc1ccc(NC(=O)c2cnc(N3CCOCC3)c3ccccc23)cc1OC,x,n,u,u,x,x
CCOc1ccc2nc(N/C(N)=N/S(C)(=O)=O)nc(C)c2c1,u,n,n,n,n,n
COc1cc(CC(=O)Nc2nccs2)cc(OC)c1OC,n,n,n,n,n,n
CCOC(=O)c1ccccc1-c1csc(NS(=O)(=O)c2ccc(Cl)cc2)n1,n,n,u,n,n,n
CC(CCc1ccccc1)NCc1ccc(Cl)cc1Cl (stereo unspecified),-70,x,u,u,n,n
COc1cc(OC)c(NC(=O)N2CCc3cc(OC)c(OC)cc3C2CC(=O)O)cc1Cl (stereo unspecified),x,n,15µM,8.2µM,x,x
C=CCn1c(SCC(=O)c2ccc(O)c(O)c2)nnc1-c1cccc(Cl)c1,n,n,14.6µM,14.6µM,n,n
O=C(Nc1cccc(-c2cnc3ccccc3n2)c1)c1ccco1,n,n,u,16.4µM,n,n
CCC(=O)N1CCN(CCN=CC2=C(O)CC(C)(C)CC2=O)CC1,n,n,n,n,n,n
Cc1cccc(-c2cccc(NC(=O)C3CCCN(C(=O)c4ocnc4C)C3)c2)c1 (stereo unspecified),n,n,23µM,21µM,n,n
CCCCNC(=O)C1(C)CCCCN1C(=O)c1sccc1C (stereo unspecified),n,x,n,n,n,n
COc1ccc(CCNS(=O)(=O)c2ccc([N+](=O)[O-])cc2)cc1OC,n,x,n,n,n,n
COc1ccc(Br)cc1CNC(=O)CCc1nc(-c2ccccc2F)no1,n,n,16.4µM,u,n,n
COc1ccc(NC2CCCN(C(=O)c3cc4ncccn4n3)C2)cc1 (stereo unspecified),n,n,n,n,n,n
COC(=O)C1=CN(c2ccc(OC)cc2OC)C(N)=C(C#N)C1c1ccc(OC)cc1 (stereo unspecified),n,x,u,21µM,n,n
O=C(NOC(=O)c1ccccc1)c1ccccc1,n,n,u,23µM,n,n
COc1ccc(NC(=O)CSc2nnc3c(C)cc4ccccc4n23)cc1,x,n,n,n,x,x
COc1ccc(Cl)cc1NC(=O)Cn1c(=O)oc2cc(S(=O)(=O)N3CCCCCC3)ccc21,x,n,u,16µM,x,x
Cn1c(SCC(=O)Nc2cccc(C(=O)O)c2)nnc1-c1cc2cc(Br)ccc2o1,n,n,n,n,x,u
CC(=O)NCCc1nc2ccccc2n1CCCCOc1ccc(Cl)cc1,x,n,20.6µM,14.6µM,x,x
Cc1noc(C)c1C(=O)Nc1nc(C23CC4CC(CC(C4)C2)C3)cs1,-58.4,n,u,18.4µM,n,n
Cc1cc2cc(CN(Cc3ccco3)C(=S)NCC3CCCO3)c(=O)[nH]c2cc1C (stereo unspecified),-63,n,u,21µM,n,n
Cc1onc(-c2ccccc2)c1C(=O)NCCN1Cc2ccccc2OC(c2ccsc2)C1 (stereo unspecified),x,x,n[9.04 µM],15µM,x,x

# Assay outcomes deposited in PubChem by National Center for Advancing Translational Sciences (NCATS).
